The target in assay [1] is Acetylcholinesterase (Homo sapiens) (UniProt P22303). Nature of the assay: Acetylcholinesterase (AChE) small molecule antagonists: colormetric cell-based qHTS assay (AID 1347395). Also: nearly all actives have a fitted effect of over 30% in size. Also: potency is read from the fitted curve at half-maximal effect. The procedure, abridged:
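Quantitative HTS in attached SH-SY5Y cells: 30 min compound exposure, then 90 min with acetylthiocholine and DTNB at 37 C; colour from thiocholine reports AChE activity.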
On the technique in general: In qHTS, concentration-response curves come from the screen itself.

For assay [2] the target is unchanged. The assay is described as follows: Acetylcholinesterase (AChE) small molecule antagonists: enzyme-based qHTS assay (AID 1347397). Also: nearly all actives have a fitted effect of over 55% in size. Also: potency is read from the fitted curve at half-maximal effect. The note with it: Potency: AChE enzyme activity inhibition; outcome: AChE enzyme activity inhibition. In a few lines: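 Tox21 library chemicals are tested in qHTS format against recombinant human AChE. The enzyme, dispensed at 50 mU/mL, sits with compound for 30 min at room temperature. A DTNB–acetylthiocholine cocktail follows, and colour is read after 10 min.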

The target is the same in assay [3]. Nature of the assay: Acetylcholinesterase (AChE) small molecule antagonists: fluorescence cell-based qHTS assay (AID 1347398). Also: nearly all actives have a fitted effect of over 50% in size. Also: potency is read from the fitted curve at half-maximal effect. As to conditions: Potency: AChE activity; outcome: AChE activity. In a few lines: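 Cellular AChE inhibition: SH-SY5Y cells treated with test chemical for 30 min at 37 C, then acetylthiocholine hydrolysis followed over 40 min at room temperature via thiocholine-reactive Thiolite Green fluorescence (490/520 nm).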

For assay [4] the target is unchanged. The assay is described as follows: Acetylcholinesterase (AChE) small molecule antagonists: enzyme-based qHTS assay with human liver microsomes (AID 1347399). Also: nearly all actives have a fitted effect of over 60% in size. As to conditions: Potency: qHTS inhibition; outcome: qHTS inhibition. The procedure, abridged:
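Recombinant human AChE (50 mU/mL in the enzyme mix) and human liver microsomes (0.25 mg/mL final) were preincubated with compound and NADPH (0.25 mg/mL final) for 30 min at 37 C. Acetylthiocholine/DTNB was then added; thiocholine was read colorimetrically after 10 min at room temperature.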

A number with no mark means an inactive call. Results filed as inconclusive are left out. Active and inactive are the calls of the source. Calls follow the shape of the full dose curve.

Sequence of Acetylcholinesterase (Homo sapiens) (P22303 whole entry, looked up): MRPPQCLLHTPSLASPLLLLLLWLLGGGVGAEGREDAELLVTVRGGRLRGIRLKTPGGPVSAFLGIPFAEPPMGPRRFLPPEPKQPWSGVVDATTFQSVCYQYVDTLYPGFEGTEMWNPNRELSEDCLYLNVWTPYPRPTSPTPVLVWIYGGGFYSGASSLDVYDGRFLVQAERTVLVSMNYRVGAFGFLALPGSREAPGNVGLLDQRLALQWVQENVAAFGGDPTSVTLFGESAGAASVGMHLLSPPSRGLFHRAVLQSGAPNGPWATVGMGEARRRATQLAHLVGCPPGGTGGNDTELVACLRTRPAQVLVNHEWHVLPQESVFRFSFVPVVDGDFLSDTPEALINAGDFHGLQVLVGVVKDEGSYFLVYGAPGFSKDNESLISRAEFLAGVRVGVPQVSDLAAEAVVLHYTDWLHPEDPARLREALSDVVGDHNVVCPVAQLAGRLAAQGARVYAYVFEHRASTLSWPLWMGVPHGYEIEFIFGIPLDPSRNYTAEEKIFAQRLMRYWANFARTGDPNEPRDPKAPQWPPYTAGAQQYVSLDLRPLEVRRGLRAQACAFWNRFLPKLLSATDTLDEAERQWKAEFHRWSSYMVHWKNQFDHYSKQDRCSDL

For the compound `CCCCC1(COC(=O)CCC(=O)O)C(=O)N(c2ccccc2)N(c2ccccc2)C1=O`, the Potency result in assay [1], in assay [2], in assay [3] and in assay [4] was “inactive” throughout.

For the compound `CC(C)(c1ccc(O)cc1)c1ccc(O)cc1`, the Potency result in assay [1], in assay [2], in assay [3] and in assay [4] was “inactive” throughout.

For the compound `N#Cc1ccc(C(=O)O)cc1`, the Potency entry in assay [1], in assay [2], in assay [3] and in assay [4] was “inactive” in each case.

Take `CCC(C)(C)OC`: the Potency result in assay [1], in assay [2], in assay [3] and in assay [4] was “inactive” throughout.

Turning to `CCCC(=O)O`, the Potency result in assay [1], in assay [2], in assay [3] and in assay [4] was “inactive” throughout.

As for `C=CC(=O)Nc1cc2c(Nc3ccc(F)c(Cl)c3)ncnc2cc1OCCCN1CCOCC1`, the Potency result in assay [1], in assay [2], in assay [3] and in assay [4] was “inactive” in each case.

For the compound `CCOC(/C=C(\C)CCC=C(C)C)OCC`, the Potency entry in assay [1], in assay [2], in assay [3] and in assay [4] was “inactive” in each case.

As to `CC/C(=C\C(=N/O)C(N)=O)C(C)[N+](=O)[O-]` (centres undefined), the Potency entry in assay [1], in assay [2], in assay [3] and in assay [4] was “inactive” in each case.

On to `C=CC(=O)N1CCOCC1`, for which the Potency entry in assay [1], in assay [2], in assay [3] and in assay [4] was “inactive” each time.

In the case of `C1=CCCC1`, the Potency result in assay [1], in assay [2], in assay [3] and in assay [4] was “inactive” each time.

For the compound `Cc1cc(C)c(C)cc1C`, the Potency entry in assay [1], in assay [2], in assay [3] and in assay [4] was “inactive” throughout.

On to `Cc1ccsc1C(=CCCN1CCC[C@@H](C(=O)O)C1)c1sccc1C`, for which the Potency entry in assay [1], in assay [2], in assay [3] and in assay [4] was “inactive” each time.

For `CC(CCc1ccc(O)cc1)NCCc1ccc(O)c(O)c1` (centres undefined), the Potency entry in assay [1], in assay [2], in assay [3] and in assay [4] was “inactive” in each case.

Turning to `c1cc(CN2CCCCC2)cc(OCCCNc2nc3ccccc3s2)c1`, the Potency was 15.5 µM (active) in assay [1], 27.5 µM (active) in assay [2] and 13.8 µM (active) in assay [3]. Besides, the Potency entry in assay [4] was “inactive”.

As for `CC(COC(=O)c1ccccc1)OC(=O)c1ccccc1` (centres undefined), the Potency result in assay [1], in assay [2], in assay [3] and in assay [4] was “inactive” in each case.

Turning to `O=C1CCC(N2C(=O)c3ccccc3C2=O)C(=O)N1` (centres undefined), the Potency result in assay [1], in assay [2], in assay [3] and in assay [4] was “inactive” throughout.

Turning to `CCCCCCCCOC(C)=O`, the Potency result in assay [1], in assay [2], in assay [3] and in assay [4] was “inactive” each time.

Take `COC(=O)c1ccc(C(=O)OC)cc1`: the Potency entry in assay [1], in assay [2], in assay [3] and in assay [4] was “inactive” throughout.

As to `Nc1ccc(S(=O)(=O)Nc2cnc3ccccc3n2)cc1`, the Potency result in assay [1], in assay [2], in assay [3] and in assay [4] was “inactive” each time.

`c1ccc(-c2ccccc2-c2ccccc2)cc1`: the Potency entry in assay [1], in assay [2], in assay [3] and in assay [4] was “inactive” in each case.

Turning to `C[C@@H]1CC(=O)NN=C1c1ccc(NN=C(C#N)C#N)cc1`, the Potency result in assay [1], in assay [2], in assay [3] and in assay [4] was “inactive” throughout.

In the case of `CC[C@H]1OC(=O)[C@H](C)[C@@H](O[C@H]2C[C@@](C)(OC)[C@@H](O)[C@H](C)O2)[C@H](C)[C@@H](O[C@@H]2O[C@H](C)C[C@H](N(C)C)[C@H]2O)[C@](C)(O)C[C@@H](C)CN(C)[C@H](C)[C@@H](O)[C@]1(C)O`, the Potency entry in assay [1], in assay [2], in assay [3] and in assay [4] was “inactive” in each case.

`CC(C)(N)CO`: the Potency result in assay [1], in assay [2], in assay [3] and in assay [4] was “inactive” throughout.

For `O=C(O)C(=O)O`, the Potency entry in assay [1], in assay [2], in assay [3] and in assay [4] was “inactive” throughout.

Consider `C=CC(C)(C)CC(=O)OC`, for which the Potency entry in assay [1], in assay [2], in assay [3] and in assay [4] was “inactive” throughout.

Regarding `Cc1ccccc1C=O`, the Potency result in assay [1], in assay [2], in assay [3] and in assay [4] was “inactive” in each case.

As for `CCCNC(C)C(=O)Nc1ccccc1C` (centres undefined), the Potency result in assay [1], in assay [2], in assay [3] and in assay [4] was “inactive” throughout.

Take `CCO[Si](CC)(OCC)OCC`: the Potency result in assay [1], in assay [2], in assay [3] and in assay [4] was “inactive” in each case.

`O=c1[nH]c(=O)n([C@H]2C[C@H](O)[C@@H](CO)O2)cc1Br`: the Potency result in assay [1], in assay [2], in assay [3] and in assay [4] was “inactive” throughout.

In the case of `CC(=O)C1(C)CC2=C(CCCC2(C)C)CC1C` (centres undefined), the Potency entry in assay [1], in assay [2], in assay [3] and in assay [4] was “inactive” throughout.

For the compound `CC(C)c1ccccc1O`, the Potency entry in assay [1], in assay [2], in assay [3] and in assay [4] was “inactive” in each case.

On to `CN(C)CCCN`, for which the Potency entry in assay [1], in assay [2], in assay [3] and in assay [4] was “inactive” throughout.

With `CCc1c(C)cc(N)c(CC)c1N`, the figures for the Potency in assay [1], in assay [2] and in assay [3] were 39.9 µM (active), 71 µM (active) and 39.9 µM (active), respectively. The Potency result in assay [4] is “inactive”.

Regarding `COc1ccccc1OCC1CNC(=O)O1` (centres undefined), the Potency entry in assay [1], in assay [2], in assay [3] and in assay [4] was “inactive” each time.

Consider `Cc1cn([C@H]2C[C@H](N=[N+]=[N-])[C@@H](CO)O2)c(=O)[nH]c1=O`, for which the Potency entry in assay [1], in assay [2], in assay [3] and in assay [4] was “inactive” throughout.

Turning to `OCc1ccccc1O`, the Potency result in assay [1], in assay [2], in assay [3] and in assay [4] was “inactive” throughout.

The values are drawn from PubChem BioAssay (Tox21).
